Sampled rows, rich in hits. Any-hit rate of the full collection: about 2.8%.
KKLEB cytotox: CF airway cell cytotoxicity counter-screen; KKLEB CF airway cells viability, ATPlite luminescence, overnight; active compounds read low; cells stimulated with P. aeruginosa culture filtrate; activity change (cytotoxicity), % at 5 µM; actives 0.36% (n = 360,000);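 active = corrected activity change at or below -50% at 5 µM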
Peg3 promoter: reduces Peg3 promoter-driven luciferase expression in HeLa. actives 1.7% (n = 360,000). inhibition, % at 20 µM. AID 588405. HeLa PEG-Prom luciferase reporter, luminescence, overnight;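 active = inhibition of at least 50% at 20 µM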
HIF-2a block: HIF-2a inhibition; 786-0 RCC cells HIF-2a reporter, luciferase luminescence, overnight; inhibition, % at 18.8 µM; actives 0.72% (n = 360,000); AID 624352;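 active = inhibition of the luminescence signal of 40% or more relative to plate controls, in a single-dose primary screen at 18.75 µM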
TRPM1 prom inh: inhibitors of MITF-driven TRPM1 promoter in melanoma cells; SK-MEL-5 TRPM1 promoter luciferase, 24 h; inhibition, % at 12.5 µM; actives 0.83% (n = 330,000);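 active = mean inhibition across replicates of 60% or more, whatever share of single replicates reaches that level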
CF NFkB inh: blocks PAF-induced NF-kB reporter in cystic fibrosis cells; KKLEB NF-kB-GFP reporter, GFP fluorescence overnight; inhibition, % at 5 µM; actives 0.86% (n = 360,000);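 active = at least 50% inhibition at 5 µM, scaled per plate between neutral and stimulator controls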;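 also: PAF is a Pseudomonas aeruginosa culture filtrate used as stimulus; plate controls were PAF-stimulated DMSO wells for no effect and unstimulated DMSO wells for full effect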
Shn3 3UTR inh: inhibitors of Schnurri-3 3'UTR reporter in osteoblasts; Clone20 osteoblast Shn3 3'UTR firefly luciferase, 24 h; inhibition, % at 12.5 µM; actives 0.52% (n = 360,000); AID 588674;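 active = mean inhibition of at least 75% with every replicate also reaching 75%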;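 also: 0% = median of neutral control wells and 100% = pilot-screen positive control compound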
Mdm2 MdmX conf: Mdm2/MdmX (human) interaction inhibition, confirmed | shares compounds with HIF-2a block | SaOS-2 split-luciferase Mdm2/MdmX complementation, luminescence | inhibition, % at 8 µM | actives 99% (n = 740);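 active = mean inhibition of the luminescence signal across two replicates at or above 26 percent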
HIF-2a inh conf: HIF-2a inhibition, single concentration confirmation; shares compounds with HIF-2a block; 786-0 RCC cells, HIF-2a luciferase reporter luminescence, overnight; inhibition, % at 18.8 µM; actives 56% (n = 1,800); AID 651580;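 active = mean inhibition across four replicates of at least 40 percent at the single tested concentration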
HIF-1a cs: counter-screen for HIF-2a inhibitors: HIF-1a inhibition in MiaPaCa-2 cells; shares compounds with HIF-2a block; MiaPaCa-2 HIF-1a luciferase reporter, desferoxamine, overnight; inhibition, % at 18.8 µM; actives 72% (n = 1,800);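 active = mean inhibition of the reporter signal across four replicates at the single tested dose of 50% or more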
An asterisk follows results filed as active.

How did Cc1ccc(-n2nc3c(N4CCC(C(=O)NCCc5ccccc5C)CC4)nnc(C)c3c2C)cc1 do in these assays?
KKLEB cytotox: -0.1; Peg3 promoter: 58.3*; HIF-2a block: 49.2*; TRPM1 prom inh: 93.6*; CF NFkB inh: 18.7; Shn3 3UTR inh: 18.1; HIF-2a inh conf: -5.0; HIF-1a cs: 46.3

What do the screens show for `Cc1nnnn1/C(=C\c1ccccc1)C(=O)OCC(=O)Nc1ccc(Cl)cc1F`?
KKLEB cytotox: -70.0*; Peg3 promoter: 98.3*; HIF-2a block: 88.2*; TRPM1 prom inh: 51.2; CF NFkB inh: 84.0*; Shn3 3UTR inh: -12.8; HIF-2a inh conf: 95.6*; HIF-1a cs: 56.5*

Results for Cc1cc(=O)[nH]c(N/N=C/C(C)c2ccccc2)n1 (stereo not drawn) ?
KKLEB cytotox: 7.0; Peg3 promoter: 9.8; HIF-2a block: 7.2; TRPM1 prom inh: -4.0; CF NFkB inh: -19.0; Shn3 3UTR inh: -15.5

Results for O=C(CSc1ccc(-c2ccccn2)nn1)N1CCCC1 ?
KKLEB cytotox: 4.5; Peg3 promoter: -46.4; HIF-2a block: -70.5; TRPM1 prom inh: -33.3; CF NFkB inh: 1.2; Shn3 3UTR inh: -5.7

Results for COc1ccc(OC)c(CC(NC(C)=O)C(=O)NC2CCN(c3nc(OC)nc(OC)n3)CC2)c1 (stereo not drawn) ?
KKLEB cytotox: -4.5; Peg3 promoter: 7.0; HIF-2a block: 14.7; TRPM1 prom inh: -4.4; CF NFkB inh: 14.2; Shn3 3UTR inh: 2.2

How did O=S1(=O)C=C(Sc2nnc(-c3ccccc3)o2)c2ccccc21 do in these assays?
KKLEB cytotox: -71.5*; Peg3 promoter: 109.7*; HIF-2a block: 95.5*; TRPM1 prom inh: 96.5*; CF NFkB inh: 97.2*; Shn3 3UTR inh: 98.0*; Mdm2 MdmX conf: 99.7*

Results for O=C(NCCCN1CCOCC1)c1ccc(-n2nc(C(F)(F)F)cc2-c2cccs2)cc1 ?
KKLEB cytotox: -23.6; Peg3 promoter: 55.4*; HIF-2a block: 45.0*; TRPM1 prom inh: -0.7; CF NFkB inh: 44.6; Shn3 3UTR inh: 25.8; HIF-2a inh conf: 30.2; HIF-1a cs: 65.6*

Results for Cc1ccccc1Nc1c(F)c(F)c(F)c(F)c1C(=O)O ?
KKLEB cytotox: -1.7; Peg3 promoter: -2.5; HIF-2a block: 13.3; TRPM1 prom inh: 2.6; CF NFkB inh: 7.5; Shn3 3UTR inh: -17.9

Results for CN(C)c1ccc(C(=O)N/N=C/c2cc(Br)cc(Br)c2O)cc1 ?
KKLEB cytotox: 3.8; Peg3 promoter: 58.7*; HIF-2a block: 2.6; CF NFkB inh: 15.8; Mdm2 MdmX conf: 89.0*

How did O=[N+]([O-])c1cc(S(=O)(=O)C(F)(F)F)ccc1Sc1nc2ccccc2[nH]1 do in these assays?
KKLEB cytotox: -23.7; Peg3 promoter: 104.4*; HIF-2a block: 93.2*; TRPM1 prom inh: 95.6*; CF NFkB inh: 50.1*; Shn3 3UTR inh: 16.4; HIF-2a inh conf: 68.9*; HIF-1a cs: 106.2*

Results for NC(=O)COC(=O)CCCSc1nc2ccccc2s1 ?
KKLEB cytotox: 10.3; Peg3 promoter: 1.3; HIF-2a block: 56.7*; TRPM1 prom inh: 6.5; CF NFkB inh: -12.3; Shn3 3UTR inh: 64.8; HIF-2a inh conf: 76.1*; HIF-1a cs: 39.5

Results for O=C(Nc1ccc(Cl)cc1)/C(=C/c1cccc(O)c1)c1nc2ccccc2s1 ?
KKLEB cytotox: -90.8*; Peg3 promoter: 101.1*; HIF-2a block: 90.6*; TRPM1 prom inh: 92.5*; CF NFkB inh: 90.0*; Shn3 3UTR inh: 93.0*; Mdm2 MdmX conf: 102.5*; HIF-2a inh conf: 94.7*; HIF-1a cs: 106.0*

How did NC(Cc1ccc(C(F)(F)F)cc1)c1csc(Nc2ccc(S(N)(=O)=O)cc2)n1 (stereo not drawn) do in these assays?
KKLEB cytotox: -8.7; Peg3 promoter: 32.0; HIF-2a block: 4.8; CF NFkB inh: 0.7; Shn3 3UTR inh: 23.1

How did O=C(Cc1nnc(NC(=O)Nc2ccccc2F)s1)NCc1ccccc1 do in these assays?
KKLEB cytotox: 9.5; Peg3 promoter: -10.9; HIF-2a block: -11.4; CF NFkB inh: -13.2; Shn3 3UTR inh: 8.9

Results for Cc1ccc2nc(N(CCCN(C)C)C(=O)c3ccc(S(=O)(=O)N4CCc5ccccc5C4)cc3)sc2c1 ?
KKLEB cytotox: -49.8; Peg3 promoter: 100.8*; HIF-2a block: 87.8*; TRPM1 prom inh: 76.0*; CF NFkB inh: -91.1; Shn3 3UTR inh: 24.8; HIF-2a inh conf: 43.0*; HIF-1a cs: 98.6*

What do the screens show for `CCOc1cc(CNCCN2CCOCC2)ccc1OCc1ccccc1Cl`?
KKLEB cytotox: -5.3; Peg3 promoter: 7.4; HIF-2a block: 2.4; TRPM1 prom inh: -16.0; CF NFkB inh: -3.9; Shn3 3UTR inh: -35.4

Results for Cc1ccc(NC(=O)c2nc(S(=O)(=O)Cc3ccccc3)ncc2Cl)cc1 ?
KKLEB cytotox: -99.8*; Peg3 promoter: 100.5*; HIF-2a block: 94.6*; TRPM1 prom inh: 94.7*; CF NFkB inh: 92.0*; Shn3 3UTR inh: 95.1*; Mdm2 MdmX conf: 102.2*; HIF-2a inh conf: 98.3*; HIF-1a cs: 96.1*

Results for COc1ccc(CC(N)c2csc(NC(=O)NCCc3ccc(OC)c(OC)c3)n2)cc1 (stereo not drawn) ?
KKLEB cytotox: -7.0; Peg3 promoter: 3.3; HIF-2a block: -2.4; CF NFkB inh: 11.3; Shn3 3UTR inh: 20.7

What do the screens show for `Cc1sc2ncnc(SCC(=O)c3ccc4c(c3)OCCO4)c2c1-c1ccccc1`?
KKLEB cytotox: 0.4; Peg3 promoter: 10.1; HIF-2a block: 18.0; TRPM1 prom inh: 20.9; CF NFkB inh: 29.5; Shn3 3UTR inh: 51.6

Results for COc1ccc2c(c1)C1(Nc3ccccc3-c3nc4ccccc4n31)C(=O)N2C (stereo not drawn) ?
KKLEB cytotox: 3.0; Peg3 promoter: -0.1; HIF-2a block: 14.2; TRPM1 prom inh: 1.0; CF NFkB inh: -1.7; Shn3 3UTR inh: -0.8; Mdm2 MdmX conf: 94.5*

Results for COc1cc2c(C(=O)N3CCN(c4cccc(Cl)c4)CC3)cn(CC(C)C)c(=O)c2cc1OC ?
KKLEB cytotox: -13.3; Peg3 promoter: 34.9; HIF-2a block: 11.6; TRPM1 prom inh: -12.6; CF NFkB inh: 18.0; Shn3 3UTR inh: 4.4

What do the screens show for `Cc1nn(C)c(C)c1CN(C)C(=O)c1cnn2c1NC(c1ccccc1)CC2C(F)(F)F` (stereo not drawn)?
KKLEB cytotox: -4.1; Peg3 promoter: 35.2; HIF-2a block: 42.8*; TRPM1 prom inh: 18.4; CF NFkB inh: 12.6; Shn3 3UTR inh: 24.9; HIF-2a inh conf: 27.7; HIF-1a cs: 9.2

Results for CC1Cc2ccccc2N1C(=O)COC(=O)CCc1nc2ccccc2c(=O)[nH]1 (stereo not drawn) ?
KKLEB cytotox: 2.0; Peg3 promoter: 8.2; HIF-2a block: 12.3; TRPM1 prom inh: 4.7; CF NFkB inh: 9.3; Shn3 3UTR inh: -17.4

Assay outcomes as filed in PubChem.
